# LASV entry inh – inhibitors of Lassa virus binding or cell entry | Lassa virus pseudotype entry inhibition, cell reporter | 300,000 tested, 1.2% active | AID 540256 | Potency, µM (doses to about 37.9 µM), for inactives: at the highest dose activity change, negative = inhibition, hits mostly inhibitors; calls by dose curve; tested in HEK293 cells; further: nearly all actives have a fitted effect of over 50% in size
# VACV mCherry inh – vaccinia inhibition (mCherry reporter). Vaccinia virus mCherry reporter infection, fluorescence. Potency, µM (top dose mostly 36.5 µM), without a hit: at the top dose activity change, negative = inhibition, hits mostly inhibitors. 310,000 tested, 0.63% active. AID 720579; calls by dose curve; tested in A549 cells; further: nearly all actives have a fitted effect of over 35% in size
# MARV entry inh – blocks Marburg virus binding to or entry into cells; Marburg virus pseudotyped entry inhibition, cell reporter; Potency, µM (doses to about 37.8 µM), without a hit: at the highest dose activity change, negative = inhibition, actives largely listed as inhibitors; 300,000 tested, 1.8% active; AID 540276; calls by dose curve; tested in HEK293 cells
# Vaccinia Venus – inhibitors of vaccinia virus (Venus reporter) | Vaccinia virus Venus reporter expression, fluorescence | Potency, µM (highest dose often 36.5 µM), for inactives: top-dose activity change, negative = inhibition, usual class: inhibitors | 330,000 tested, 0.46% active; calls by dose curve; tested in A549 cells; further: nearly all actives have a fitted effect of over 30% in size
# Numbers without * were called inactive; i = inactive; ? = inconclusive; nt = not tested or not shown; ! = a repeat was not active; [ ] = another dose, or the depositor's remark. In the library only some 2.5% were active in any assay of this set; here they are far more common. On the % scale 0 is the no-effect control and ±100 the full control effect; potency means the concentration at half of the fitted maximal effect.
SMILES,LASV entry inh,VACV mCherry inh,MARV entry inh,Vaccinia Venus
COc1ccc(NS(=O)(=O)c2cccc(NC(=O)NC3CCCCC3)c2)cc1,2µM*,-4%,?,?
CCOC(=O)c1sc(NC(=O)CSc2nc3cccnc3n2C)nc1C,0%[46.1 µM],-27%,13%[46.1 µM],5%
COc1ccc(CN2CCN(C(=O)c3ccc(S(=O)(=O)NCc4ccco4)cc3)CC2)cc1,?,-14%,0.32µM*,-28%
COc1cccc(CN2Cc3cccc4c3[C@H](C=CC4)CC2=O)c1,nt,-3%,nt,-22%
COc1ccc(CN2CCc3c(c(=O)n4ncc(C(=O)N5CCN(c6ccc(F)cc6)CC5)c4n3C)C2)cc1,-18%[46.1 µM],-22%,nt,-16%[7.34 µM]
Cc1nc2cc(NC(=O)[C@@H]3C[C@@H](Sc4ccccn4)CN3Cc3cccc(F)c3)ccc2s1,nt,-5%,nt,8%
CCOc1ccccc1NC(=O)/C(C#N)=C/c1c(C)nn(-c2ccccc2)c1Cl,?,-3%,2%,5%
COc1cc(=O)n2c(c1C(=O)NC(C)c1ccco1)CCN(CC=C(C)C)CC2 (stereo not drawn),nt,-10%,nt,-11%
CCCCCCCCCCCCCCCC[n+]1ccccc1,?,13µM*!,?,14µM*!
Cc1cccc2cc3c(N)c(C(=O)N4CCOCC4)sc3nc12,11µM*,?,?,?
c1cncc(OC2CCN(Cc3ccc4c(c3)CN(Cc3ccc5c(c3)OCCO5)CCO4)CC2)c1,nt,-23%,nt,-17%
CCOc1ccccc1C(=O)N[C@H](C(=O)OCc1cc([N+](=O)[O-])cc2c1OCOC2)C(C)C,?,?,11µM*,?
CCOC(=O)/C(=C\c1cccnc1)C(=O)c1cc(C(C)=O)c(Nc2ccccc2)s1,?,13µM*,?,11µM*
CCS(=O)(=O)NCc1c(C)ncc2c1CCN(C(=O)c1ccc(F)cc1)C2,nt,-27%,nt,-22%
Cc1cccc2[nH]c3c(N4CC=C(c5ccc(F)cc5)CC4)ncnc3c12,?,?,11µM*,?
CCOc1ccc(C2=Nn3c(nnc3-c3ccccc3OC)SC2)cc1,0.023µM*,nt,0.29µM*,nt
CN(C)CCC(c1ccc(Br)cc1)c1ccccn1 (stereo not drawn),?,-12%,11µM*!,-12%
O=C1C[C@H]2C=CCc3cccc(c32)CN1Cc1ccc(Cl)cc1,nt,-1%,nt,-11%
COc1cc(=O)n2c(c1C(=O)N(C)Cc1nonc1C)CCN(CC1CC=CCC1)CC2 (stereo not drawn),nt,i,nt,-16%
COc1cc(OC)c2nc(-c3cc4c(c(OC)c3)OCCN(C(=O)C(C)c3n[nH]c(=O)c5ccccc35)C4)cc(C)c2c1 (stereo not drawn),nt,i,nt,-12%
O=C(c1ccc2nc(-c3ccco3)c(-c3ccco3)nc2c1)N1CCN(c2ccccc2)CC1,-22%,nt,16µM*,nt
O=C(CCCN1C(=O)c2cccc3cccc(c23)C1=O)N1CCN(c2ccccc2O)CC1,7.9µM*,?,?,-29%
COc1ccccc1C1CN(Cc2cccc3c2OCO3)Cc2ccccc2O1 (stereo not drawn),nt,-14%,nt,-7%
CCCCCCN1C(=O)CC[C@@]23C1=NC(C(=O)OC)=C(C(=O)OC)[C@@H]2N(Cc1ccccc1)c1ccccc13,nt,nt,-28%[14.2 µM],nt
CCOc1ccc(C(=O)C2CCN(CC(=O)Nc3ccccc3N3CCOCC3)CC2)cc1,18µM*,-18%,?,?
SMILES,LASV entry inh,VACV mCherry inh,MARV entry inh,Vaccinia Venus
COc1cc(-c2c(C#N)c(N)nc3c2c(C)nn3-c2ccc(C)c(C)c2)cc(OC)c1OC,?,nt,21µM*,nt
CC(C)CO/N=C1\C[C@@H](O)[C@@H](O)[C@@H]2[C@@H]3C(=O)N(c4cccc(Oc5ccccc5)c4)C(=O)[C@@H]3CC[C@@H]12,nt,nt,-1%[14.2 µM],nt
Cc1ccccc1CN1C(=O)C(O)(c2c[nH]c3ccccc23)c2cc(Cl)ccc21 (stereo not drawn),?,-14%,8.9µM*,-13%
CN(C)Cc1ccccc1Sc1ccccc1Br,15%,i,0%,1%
COc1ccc(C=C2CCc3ccccc3C2=O)cc1,nt,-5%,nt,-13%
Nc1ccc2oc(-c3ccc4nc[nH]c4c3)nc2c1,16µM*,nt,?,nt
COc1ccc(-c2nc3c(c(=O)[nH]c(=O)n3Cc3ccccc3)n2CCO)cc1,2.2µM*,?,-1%[46.1 µM],-25%
Cc1cc(C)nc(Nc2ccc(F)cc2)n1,?,i,14%,-2%
CC(=O)OC[C@H]1O[C@H](C#Cc2ccccc2Cl)C=C[C@@H]1OC(C)=O,nt,nt,-1%[14.2 µM],nt
Oc1ccc(CCNc2c3ccccc3nc3ccccc23)cc1O,?,?,10µM*,?
NNc1nnc2c3cc(F)ccc3n(CCc3ccccc3)c2n1,?,?,10µM*,-2%
N=c1c2c(-c3ccccc3)c(-c3ccccc3)oc2ncn1CCCN1CCOCC1,?,nt,8.2µM*,nt
CC(C)CN(CC(C)C)C(=O)c1cccc(S(=O)(=O)N2CCc3ccccc32)c1,nt,-17%,?,-7%
Clc1ccc(-c2nn3c(C4COc5ccccc5O4)nnc3s2)cc1 (stereo not drawn),6.5µM*,nt,4%,nt
CCOC(=O)N1CCN(Cc2ccc3c(c2)CN(C(=O)c2ccc4ncccc4c2)CCO3)CC1,nt,-21%,nt,-23%
COc1ccc(C(=O)[C@@H]2CCCCC2=O)cc1,nt,nt,24%,nt
CS(=O)(=O)N1CCc2cc(-c3csc(NC(=O)Cc4cccs4)n3)ccc21,13µM*,?,?,?
CCCCCCCN1N=C(C)C(C(=O)c2ccccc2)C1=O (stereo not drawn),-19%,-19%,?,-13%
CCOC(=O)c1c(C)[nH]c(C)c1C(=O)COC(=O)/C=C/c1ccc(OC(F)F)cc1,11µM*,-22%,?,?
O=C1C(Nc2ccc(O)cc2)=C/C(=N/S(=O)(=O)c2cccs2)c2ccccc21,3.5µM*,?,2.5µM*,2µM*
COc1ccc(-c2nn3ncccc3c2-c2ccnc(Nc3cccc(C(F)(F)F)c3)n2)cc1,25µM*,nt,nt,nt
COc1ccc2nc(NC(=O)C3CCN(S(=O)(=O)c4cccc5nsnc45)CC3)sc2c1,4.6µM*,?,?,?
Cc1ccc2nc(NC(=S)NC(=O)c3ccco3)sc2c1,?,-7%,4%,-10%
CCOc1ccccc1C(=O)Nc1ccc2nc3c(c(Nc4ccc(OC)c(OC)c4)c2c1)CCCC3,10µM*,-30%,?,?
O=C1/C(=C\c2ccccc2)CN(C(=O)CCN2CCCCC2)C/C1=C/c1ccccc1,?,13µM*,1µM*,11µM*
SMILES,LASV entry inh,VACV mCherry inh,MARV entry inh,Vaccinia Venus
COCCOC(=O)c1[nH]c2c(c1C)C(=O)CC(c1cc(OC)c(OC)c(OC)c1)C2 (stereo not drawn),?,i,10µM*,-21%
COc1ccc(C(=O)NCc2nc(-c3cccc(NC(=O)c4ccc(C)s4)c3)oc2C)cc1,nt,-11%,nt,0%
CN(C)c1cc(N2CCOCC2)nc(C#N)n1,nt,-22%,nt,-14%
CC(=O)Nc1cccc(Oc2ncnc3scc(-c4ccc(C(C)C)cc4)c23)c1,2.5µM*,-13%,2.8µM*,-9%
Cc1nc(N2CCN(C(=O)c3ccco3)CC2)c(C#N)c2c1CCCC2,-20%[46.1 µM],-13%,21%[46.1 µM],-15%
CC(=O)N1CCC(O)(c2cccc(C(F)(F)F)c2)CC1,0%,i,-9%,-7%
OC1CCC(Br)CC1C1NC2=C(CCCC2)S1 (stereo not drawn),nt,nt,11%,nt

# Source: PubChem BioAssay
